Measured potencies and affinities stand elsewhere. The source made the active and inactive calls.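 How the source made its calls: active means curve fits scoring over 52 on a 0 to 100 blend rewarding potency under 10 µM and span over 20%; inactive means the rest.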
target: ATP-dependent translocase ABCB1 (Homo sapiens) (UniProt P08183); assay: ABCB1 efflux pump inhibitor potency, dose response, Jurkat-DNR cells, JC-1, flow cytometry (AID 1689); conditions: JC-1 efflux; series mostly up to 66.6 µM
Sequence (P08183 whole entry, looked up): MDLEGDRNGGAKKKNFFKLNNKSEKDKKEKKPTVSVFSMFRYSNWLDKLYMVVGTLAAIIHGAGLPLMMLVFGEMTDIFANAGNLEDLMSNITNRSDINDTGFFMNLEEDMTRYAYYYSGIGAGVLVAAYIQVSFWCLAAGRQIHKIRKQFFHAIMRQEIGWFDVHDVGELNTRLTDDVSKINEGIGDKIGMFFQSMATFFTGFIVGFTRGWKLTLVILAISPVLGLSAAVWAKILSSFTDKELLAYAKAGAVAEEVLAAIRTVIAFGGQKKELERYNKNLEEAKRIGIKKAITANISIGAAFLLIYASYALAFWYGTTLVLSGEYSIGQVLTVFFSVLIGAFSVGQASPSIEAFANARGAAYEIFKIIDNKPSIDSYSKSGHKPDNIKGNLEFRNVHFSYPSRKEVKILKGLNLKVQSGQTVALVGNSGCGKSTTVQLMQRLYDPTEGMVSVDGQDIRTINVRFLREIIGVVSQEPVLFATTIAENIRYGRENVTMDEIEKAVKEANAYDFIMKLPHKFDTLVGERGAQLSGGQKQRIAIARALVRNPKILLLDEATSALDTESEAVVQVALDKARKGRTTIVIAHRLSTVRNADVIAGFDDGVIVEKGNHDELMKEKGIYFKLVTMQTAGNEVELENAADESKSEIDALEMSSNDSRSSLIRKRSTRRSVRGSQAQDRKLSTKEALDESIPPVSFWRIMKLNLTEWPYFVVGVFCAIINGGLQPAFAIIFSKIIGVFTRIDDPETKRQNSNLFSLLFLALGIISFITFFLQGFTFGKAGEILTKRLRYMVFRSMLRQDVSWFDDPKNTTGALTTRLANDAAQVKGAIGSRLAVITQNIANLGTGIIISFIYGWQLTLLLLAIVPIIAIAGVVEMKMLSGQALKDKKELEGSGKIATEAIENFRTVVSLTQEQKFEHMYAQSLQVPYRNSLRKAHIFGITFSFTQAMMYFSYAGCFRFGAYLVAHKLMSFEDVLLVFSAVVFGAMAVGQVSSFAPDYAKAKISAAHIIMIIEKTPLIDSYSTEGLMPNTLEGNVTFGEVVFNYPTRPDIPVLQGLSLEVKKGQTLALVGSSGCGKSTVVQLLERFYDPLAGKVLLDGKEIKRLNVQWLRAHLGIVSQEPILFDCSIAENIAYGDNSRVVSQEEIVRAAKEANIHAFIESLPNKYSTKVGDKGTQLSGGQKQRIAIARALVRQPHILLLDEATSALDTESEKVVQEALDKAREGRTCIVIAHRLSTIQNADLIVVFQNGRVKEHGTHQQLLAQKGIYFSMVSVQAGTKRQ

outcome, inactive:
CC(C)C(NS(=O)(=O)c1ccccc1)C(=O)OCc1cc([N+](=O)[O-])cc2c1OCOC2 (stereo not drawn)
N#CC(C#N)=C1C=C2C=C(N3CCCCCC3)CCC2CC1 (stereo not drawn)
Cc1c(C(=O)Nc2ccc(F)cc2)c2ccccn2c1CCc1ccncc1
COC(=O)c1ccc(C(C(=O)NC2CCCCC2)N(Cc2ccccc2)C(=O)Cc2cccs2)cc1 (stereo not drawn)
COc1cccc(-c2nc(N3CC(C)CC(C)C3)c3ccccc3n2)c1O (stereo not drawn)
COc1ccc(CCNC(=O)COC(=O)/C=C/c2ccc(OC)c(OC)c2)cc1
COC(=O)c1cc(NC(=O)c2ccccc2)c(=O)oc1/C=C/Nc1ccc(Oc2ccccc2)cc1
CC(=O)Nc1ccc(Nc2ccc(S(=O)(=O)C(F)(F)F)cc2[N+](=O)[O-])cc1
CCCCN(C)C1=CC2=CC(=C(C#N)C#N)CCC2CC1 (stereo not drawn)
O=[N+]([O-])c1ccc(Nc2nc(Cl)nc(NCCO)n2)cc1
CCN(CC)C1=CC2=CC(=C(C#N)C#N)CCC2CC1 (stereo not drawn)
N#CC(C#N)=C1C=C2C=C(N3CCOCC3)CCC2CC1 (stereo not drawn)
COc1ccc2cc(C(=O)OC(C)C)sc(=O)c2c1OC
CCOc1ccccc1NC(=O)C(OC(=O)c1ccc(N(C)C)cc1)c1ccccc1 (stereo not drawn)
Cc1cc(C)c(C#N)c(SCc2c(F)cccc2[N+](=O)[O-])n1
COc1cc(C(=O)Nc2ccc(S(=O)(=O)NC(C)C)cc2)cc(OC)c1OC
CCCCN1/C(=C/c2ccc3ccccc3[n+]2CC)Sc2ccccc21
CC1=NN(c2ccc([N+](=O)[O-])cc2)C(=O)/C1=C/N(C)C
CN1CCN(C2=CC3=CC(=C(C#N)C#N)CCC3CC2)CC1 (stereo not drawn)
CN(C)c1ccc(/C=C2\SC(=S)N(Nc3ncc(C(F)(F)F)cc3Cl)C2=O)cc1
COc1ccccc1Nc1nc2nonc2nc1N1CCCCC1C (stereo not drawn)
CNc1nc2cc([N+](=O)[O-])c([N+](=O)[O-])cc2nc1NC

inhibition, inactive:
CCOC(=O)c1sc2cc([N+](=O)[O-])cc(SCC(C)C)c2c1N 56.3% [at 2.47 µM]

Reference: PubChem BioAssay AID1689 (NMMLSC, 2009)
